# Source: the supplement of paper PMC12067093, “Discovery and optimisation of a covalent ligand for TRIM25 and its application to targeted protein ubiquitination” (Chemical Science, 2025)
# Targets with the largest changes are over-represented here; the source holds about 21,000 in all.
# Biological target: TMLHE_Q9NVH6_51_SLTCAWQQHEDHFELK (UniProt Q9NVH6)
# Experiment: probe-labelled cysteine peptide fold change vs DMSO (competition) (log2 fold change); higher = less target engagement (more negative = stronger competition)
# Details: THP-1, incubation time: 4 h
# 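Further: competitive profiling in live THP-1 cells: cysteine peptides tagged with an iodoacetamide desthiobiotin (IA-DTB) probe, intensity after compound treatment relative to DMSO-treated cells.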
# UniProt Q9NVH6, sequence (Q9NVH6 whole entry, looked up): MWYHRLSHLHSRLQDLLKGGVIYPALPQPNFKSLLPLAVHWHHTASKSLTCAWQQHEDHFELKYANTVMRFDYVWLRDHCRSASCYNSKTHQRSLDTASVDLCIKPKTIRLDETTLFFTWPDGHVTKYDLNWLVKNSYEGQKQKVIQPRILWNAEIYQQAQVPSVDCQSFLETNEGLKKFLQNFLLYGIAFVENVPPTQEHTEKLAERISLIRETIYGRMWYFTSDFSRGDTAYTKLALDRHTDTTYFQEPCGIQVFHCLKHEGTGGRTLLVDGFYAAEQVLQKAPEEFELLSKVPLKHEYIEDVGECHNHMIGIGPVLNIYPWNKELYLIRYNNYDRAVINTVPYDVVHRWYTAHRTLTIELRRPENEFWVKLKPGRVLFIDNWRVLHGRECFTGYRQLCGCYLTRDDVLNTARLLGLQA
smiles,measurement,setting,value
Cc1cc(C(=O)N2CCCN(C(=O)CCl)CC2)ccc1-c1ccccc1 [compound 10],probe-labelled cysteine peptide fold change,10 µM,-0.0542
same,probe-labelled cysteine peptide fold change,50 µM,-0.13
